Reference: PubChem BioAssay (Tox21)
Records with an inconclusive call do not appear. Values without a mark were called inactive. The source made the active and inactive calls. The call rests on the fitted dose curve; in most records, active means well fitted inhibition curve with a large enough effect in the repeat runs; inconclusive means weak or mixed curves; inactive means no such curve, though single readings can be large or run the other way. Where a SMILES comes first, the peptide text is derived from it.

target: Cytochrome P450 2D6 (Homo sapiens) (UniProt P10635); assay: Cytochrome P450 Family 2 Subfamily D Member 6 (CYP2D6) small molecule antagonists: luciferase reporter qHTS assay (AID 1671196); details: P450-Glo CYP2D6 enzyme assay, luciferin luminescence, 1 h; series mostly up to 115 µM; activity change, negative = inhibition: at the top concentration; further: nearly all actives have a fitted effect of over 50% in size
Method in brief: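 Inhibition of CYP2D6 was gauged by loss of luminescence, since light produced tracks the luciferin generated from a proluciferin substrate. A 10 min room-temperature preincubation preceded 1 h NADPH-supported turnover.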
On the % scale 0 is the no-effect control and ±100 the full control effect; potency means the concentration at half of the fitted maximal effect.

Cytochrome P450 2D6 (Homo sapiens), sequence (P10635 whole entry, looked up): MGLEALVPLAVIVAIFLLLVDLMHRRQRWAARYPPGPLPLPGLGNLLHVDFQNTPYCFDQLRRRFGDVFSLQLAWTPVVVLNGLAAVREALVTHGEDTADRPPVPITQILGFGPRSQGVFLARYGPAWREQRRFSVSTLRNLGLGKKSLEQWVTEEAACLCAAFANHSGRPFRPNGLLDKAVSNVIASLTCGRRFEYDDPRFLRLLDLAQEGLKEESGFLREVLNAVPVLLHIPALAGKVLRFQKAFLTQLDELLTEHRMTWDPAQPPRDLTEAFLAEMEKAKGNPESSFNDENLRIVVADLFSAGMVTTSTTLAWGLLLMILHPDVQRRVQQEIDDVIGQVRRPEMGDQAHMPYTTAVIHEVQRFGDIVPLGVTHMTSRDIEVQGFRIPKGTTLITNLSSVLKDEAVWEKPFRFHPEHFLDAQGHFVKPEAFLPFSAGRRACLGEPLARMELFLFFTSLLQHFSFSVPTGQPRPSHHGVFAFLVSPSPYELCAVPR

Compound | activity change, negative = inhibition | Potency
CC(C)(CO)C(O)C(=O)NCCCO (stereo not drawn) | -1.28% | –
C=C(C)[C@@H]1CC=C(C)C(=O)C1 | 1.51% | –
[O-][n+]1cccc(/C(Cl)=N/OC[C@@H](O)CN2CCCCC2)c1 | – | 15.5 µM (active)
C/C=C(\C)C(=O)OCCc1ccccc1 | -12.7% | –
OC[C@@H](O)C(O)[C@@H](O)CO (stereo partly drawn) | -6.29% | –
CC(CO)(CO)CO | – | 28.6 µM (active)
C=CCCCCCCCC | -16.7% | –
CCC(=O)CC | -0.378% | –
CC(=O)N[C@@H](CO)C(=O)N[C@@H](CC(=O)O)C(=O)N[C@@H](CCCCN)C(=O)N1CCC[C@H]1C(=O)O (Ac-SDKP-OH) | 4.97% [at 53 µM] | –
CCC/C=C(\C=O)CC | -16.7% | –
Cc1ccc(C(C)NC(=O)[C@@H](NC(=O)OC(C)C)C(C)C)cc1 (stereo partly drawn) | – | 35.5 µM (active)
COC(C)(OC)OC | 1.22% | –
CC(C)Nc1ccccc1 | -0.742% | –
CC(C)=CCC/C(C)=C/COC=O | -1.69% | –
O=C1CCC(=O)N1Cl | -9.64% | –
c1ccc(-c2nn[nH]n2)cc1 | -20% | –
Cc1cc(-c2ccccc2)nnc1NCCN1CCOCC1 | – | 8.71 µM (active)
CC(C)COC(=O)c1ccccc1 | -24.9% | –
CC(C)C[C@@H]1[C@H](c2ccccc2)OC(=O)N1CCCN1CCCCCC1 | – | 0.436 µM (active)

Compound | activity change, negative = inhibition | Potency
CCCCOCCOC(=O)COc1ccc(Cl)cc1Cl | -15.4% | –
CC/C(C)=N\O[Si](C)(O/N=C(\C)CC)O/N=C(\C)CC | – | 32.1 µM (active)
O=C(O)c1cc2ccccc2nc1C(=O)O | -9.01% | –
CCCSSCCC | -13.2% | –
Cc1ccc(C(=O)O)cc1[N+](=O)[O-] | -8.56% | –
C=CCCCCCCCCC(=O)OCCCC | -3.49% | –
C=C(C)[C@@H]1CC=C(C)CC1 | -12.1% | –
CCCCC1CCC(O)CC1 (stereo not drawn) | -6.36% | –
Cc1c(Cl)cccc1Cl | -15.5% | –
CC(=O)OCC(=O)Nc1cc(C#N)cc(NC(=O)COC(C)=O)c1Cl | -18% [at 53 µM] | –
COc1cc(OC)nc(O[C@H](C(=O)O)C(OC)(c2ccccc2)c2ccccc2)n1 | -0.34% [at 53 µM] | –
CC(S)C(C)S (stereo not drawn) | 1.09% | –
CCOCCOCC | 3.36% | –
CC(O)CC(C)O (stereo not drawn) | -7.54% | –
COS(=O)(=O)O | 0.089% | –
CCCCCCC1(C)CCC(=O)O1 (stereo not drawn) | -12.9% | –
CC1CC(=O)CC(C)(C)C1 (stereo not drawn) | 0.235% | –
O=C1CCCCO1 | -6.98% | –

target: Cytochrome P450 2C19 (Homo sapiens) (UniProt P33261); assay: Cytochrome P450 Family 2 Subfamily C Member 19 (CYP2C19) small molecule antagonists: luciferase reporter qHTS assay (AID 1671197); details: P450-Glo CYP2C19 enzyme, luciferin luminescence, 1 h; series mostly up to 115 µM; activity change, negative = inhibition: at the top concentration; further: nearly all actives have a fitted effect of over 65% in size
Method in brief: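 P450-Glo CYP2C19 screening system; proluciferin substrate; DMSO compound stocks; 10 min RT preincubation; NADPH regeneration, 1 h at 37C; luciferin detection reagent, 20 min RT; luminescence as RLU.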

Cytochrome P450 2C19 (Homo sapiens), sequence (P33261 whole entry, looked up): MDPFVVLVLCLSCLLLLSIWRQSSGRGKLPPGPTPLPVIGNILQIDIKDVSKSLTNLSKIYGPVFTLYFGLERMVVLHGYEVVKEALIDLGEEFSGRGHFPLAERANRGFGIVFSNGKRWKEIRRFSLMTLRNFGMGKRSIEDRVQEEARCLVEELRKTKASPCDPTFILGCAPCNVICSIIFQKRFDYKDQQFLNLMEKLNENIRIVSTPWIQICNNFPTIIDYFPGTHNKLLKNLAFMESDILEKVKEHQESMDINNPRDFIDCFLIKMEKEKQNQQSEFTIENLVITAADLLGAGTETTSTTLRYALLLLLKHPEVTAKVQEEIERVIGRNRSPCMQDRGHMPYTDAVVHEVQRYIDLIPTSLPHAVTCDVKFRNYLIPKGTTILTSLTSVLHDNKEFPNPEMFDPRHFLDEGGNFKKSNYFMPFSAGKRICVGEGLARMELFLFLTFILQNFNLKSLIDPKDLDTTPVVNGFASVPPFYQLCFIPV

Compound | activity change, negative = inhibition | Potency
CC(C)(CO)C(O)C(=O)NCCCO (stereo not drawn) | 12.1% | –
C=C(C)[C@@H]1CC=C(C)C(=O)C1 | -10.5% | –
C/C=C(\C)C(=O)OCCc1ccccc1 | – | 39.9 µM (active)
OC[C@@H](O)C(O)[C@@H](O)CO (stereo partly drawn) | – | 40.4 µM (active)
CC(CO)(CO)CO | 9.47% | –
C=CCCCCCCCC | -7.03% | –
CCC(=O)CC | 9.45% | –
CC(=O)N[C@@H](CO)C(=O)N[C@@H](CC(=O)O)C(=O)N[C@@H](CCCCN)C(=O)N1CCC[C@H]1C(=O)O (Ac-SDKP-OH) | -23.7% [at 52.9 µM] | –
CCC/C=C(\C=O)CC | – | 39.9 µM (active)
Cc1ccc(C(C)NC(=O)[C@@H](NC(=O)OC(C)C)C(C)C)cc1 (stereo partly drawn) | – | 56.2 µM (active)
COC(C)(OC)OC | 27.8% | –
CC(C)Nc1ccccc1 | 4.55% | –
CC(C)=CCC/C(C)=C/COC=O | 23.7% | –
O=C1CCC(=O)N1Cl | 2.33% | –
c1ccc(-c2nn[nH]n2)cc1 | 7.28% | –
Cc1cc(-c2ccccc2)nnc1NCCN1CCOCC1 | 1.5% [at 52.9 µM] | –
CC(C)COC(=O)c1ccccc1 | -9.13% | –
CC(C)C[C@@H]1[C@H](c2ccccc2)OC(=O)N1CCCN1CCCCCC1 | – | 2.75 µM (active)

Compound | activity change, negative = inhibition | Potency
CCCCOCCOC(=O)COc1ccc(Cl)cc1Cl | – | 79.6 µM (active)
CC/C(C)=N\O[Si](C)(O/N=C(\C)CC)O/N=C(\C)CC | – | 22.8 µM (active)
O=C(O)c1cc2ccccc2nc1C(=O)O | -1.72% | –
CCCSSCCC | 6.29% | –
Cc1ccc(C(=O)O)cc1[N+](=O)[O-] | -1.2% | –
C=CCCCCCCCCC(=O)OCCCC | – | 56.4 µM (active)
C=C(C)[C@@H]1CC=C(C)CC1 | -10.7% | –
CCCCC1CCC(O)CC1 (stereo not drawn) | 20.3% | –
Cc1c(Cl)cccc1Cl | 30.9% | –
CC(=O)OCC(=O)Nc1cc(C#N)cc(NC(=O)COC(C)=O)c1Cl | -11.3% [at 52.9 µM] | –
COc1cc(OC)nc(O[C@H](C(=O)O)C(OC)(c2ccccc2)c2ccccc2)n1 | -8.15% [at 52.9 µM] | –
CC(S)C(C)S (stereo not drawn) | -17.9% | –
CCOCCOCC | 14.3% | –
CC(O)CC(C)O (stereo not drawn) | 2.16% | –
COS(=O)(=O)O | -7.18% | –
CCCCCCC1(C)CCC(=O)O1 (stereo not drawn) | 10.4% | –
CC1CC(=O)CC(C)(C)C1 (stereo not drawn) | 3.09% | –
O=C1CCCCO1 | 10.3% | –

target: Cytochrome P450 2C9 (Homo sapiens) (UniProt P11712); assay: Cytochrome P450 Family 2 Subfamily C Member 9 (CYP2C9) small molecule antagonists: luciferase reporter qHTS assay (AID 1671198); details: P450-Glo CYP2C9 enzyme assay, luciferin luminescence; series mostly up to 115 µM; activity change, negative = inhibition: at the top concentration; further: nearly all actives have a fitted effect of over 50% in size
Method in brief: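 P450-Glo proluciferin substrate with CYP2C9 enzyme; 10 min RT preincubation, then NADPH regeneration 1 h at 37C; luciferin detection reagent 20 min RT, luminescence in relative luminescence units.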

Cytochrome P450 2C9 (Homo sapiens), sequence (P11712 whole entry, looked up): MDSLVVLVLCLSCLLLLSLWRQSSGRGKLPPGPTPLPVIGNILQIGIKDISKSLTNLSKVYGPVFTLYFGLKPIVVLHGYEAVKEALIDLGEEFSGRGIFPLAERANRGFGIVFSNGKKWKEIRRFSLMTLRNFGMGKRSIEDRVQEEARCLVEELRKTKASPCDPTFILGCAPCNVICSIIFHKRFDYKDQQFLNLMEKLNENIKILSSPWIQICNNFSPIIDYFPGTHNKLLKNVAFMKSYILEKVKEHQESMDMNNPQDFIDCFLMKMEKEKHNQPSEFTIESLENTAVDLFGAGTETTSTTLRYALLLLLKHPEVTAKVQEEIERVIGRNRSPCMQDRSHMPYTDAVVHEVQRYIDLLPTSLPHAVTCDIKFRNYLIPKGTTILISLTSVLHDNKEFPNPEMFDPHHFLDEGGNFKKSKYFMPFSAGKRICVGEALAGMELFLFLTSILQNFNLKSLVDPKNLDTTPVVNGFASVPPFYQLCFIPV

Compound | activity change, negative = inhibition | Potency
CC(C)(CO)C(O)C(=O)NCCCO (stereo not drawn) | -5.58% | –
C=C(C)[C@@H]1CC=C(C)C(=O)C1 | -18% | –
[O-][n+]1cccc(/C(Cl)=N/OC[C@@H](O)CN2CCCCC2)c1 | 3.97% [at 53 µM] | –
CC(CO)(CO)CO | -5.11% | –
CCC(=O)CC | 1.41% | –
CCC/C=C(\C=O)CC | – | 63.3 µM (active)
Cc1ccc(C(C)NC(=O)[C@@H](NC(=O)OC(C)C)C(C)C)cc1 (stereo partly drawn) | – | 31.6 µM (active)
COC(C)(OC)OC | -1.37% | –
CC(C)Nc1ccccc1 | 0.352% | –
CC(C)=CCC/C(C)=C/COC=O | -10% | –
O=C1CCC(=O)N1Cl | 5.49% | –
CC(C)COC(=O)c1ccccc1 | -4.8% | –
O=C(O)c1cc2ccccc2nc1C(=O)O | -11.8% | –
CCCSSCCC | -9.3% | –
Cc1ccc(C(=O)O)cc1[N+](=O)[O-] | -0.897% | –
C=C(C)[C@@H]1CC=C(C)CC1 | -8.24% | –
CCCCC1CCC(O)CC1 (stereo not drawn) | -8.79% | –
Cc1c(Cl)cccc1Cl | -7.47% | –
CC(=O)OCC(=O)Nc1cc(C#N)cc(NC(=O)COC(C)=O)c1Cl | -10.1% [at 53 µM] | –
CC(S)C(C)S (stereo not drawn) | -5.71% | –
CCOCCOCC | -0.767% | –
CC(O)CC(C)O (stereo not drawn) | 3.32% | –
COS(=O)(=O)O | 0.618% | –
CCCCCCC1(C)CCC(=O)O1 (stereo not drawn) | -15.3% | –
CC1CC(=O)CC(C)(C)C1 (stereo not drawn) | -2.88% | –
